PubChem BioAssay (NCATS)
Records with an inconclusive call do not appear. A call without a number means that no potency is given here. Active and inactive are the calls of the source. Calls follow the shape of the dose curve; as a rule, active = well fitted inhibition curve with a large enough effect; inconclusive = small, poorly fitted or top-dose-only effect; inactive = flat fitted curve, though single readings scatter.

target: Aldehyde dehydrogenase, mitochondrial (Homo sapiens) (UniProt P05091); assay: qHTS for Inhibitors of the Aldehyde Dehydrogenase Family (ALDH2) Primary screen (AID 2061308); conditions: ALDH2 enzyme inhibition qHTS, 1536-well; series mostly up to 56 µM; also: nearly all actives have a fitted effect of over 55% in size

Structure (SMILES)	Potency
Cc1cc(NS(=O)(=O)c2ccc(NC(=O)Cc3ccc(Cl)cc3Cl)cc2)no1	inactive
O=C(Nc1nc(-c2ccccc2)cs1)c1ccncc1NS(=O)(=O)c1cccnc1	inactive
O=S(=O)(NC1CCN(S(=O)(=O)c2ccc3c(c2)OCCO3)C1)c1c(F)cccc1F (stereo not given)	inactive
COc1cccc(-c2ccc3ncnc(NCc4cc(C)cs4)c3c2)c1	inactive
CCCCNc1nc(C)nc2c1nc(-c1ccccc1)n2CCN(C)C	inactive
O=C(N1CCc2cc([S+](=O)([O-])N3CCN([S+](=O)([O-])c4c(F)cccc4F)CC3)ccc2C1)C(F)(F)F	inactive
Nc1ccc(-c2cccc3c(=O)cc(N4CCOCC4)oc23)cc1	inactive
COc1ccc(OC)c(Nc2nn3c(=O)c4ccccc4nc3s2)c1	inactive
COc1ccc(O)c(CNc2ccc(S(=O)(=O)Nc3nccs3)cc2)c1	inactive
C=CCNc1oc(-c2cccc(Cl)c2)nc1C#N	inactive
CC(=O)c1ccc(NC(=O)Nc2nnc(-c3ccncc3)s2)cc1	inactive
Cc1ccc(NS(=O)(=O)c2cc3c(cc2N(C)C)NC(=O)CC3)cc1C	inactive
CC(=O)c1cc2c(s1)c1cnn(Cc3ccccc3F)c(=O)c1n2C	inactive
O=C(CNC(=O)c1ccc(Cl)cc1Cl)OC(C(=O)Nc1cc(C(F)(F)F)ccc1Cl)c1ccccc1 (stereo not given)	inactive
CCSC1=NS(=O)(=O)c2ccccc21	inactive
COc1ccc2nc(-c3ccc(N(C)C)cc3)sc2c1	inactive
Cc1ccc(NS(=O)(=O)c2cc3c(cc2Br)NC(=O)CO3)cc1C	inactive
CC1=CC2/C=C(\C)CCC(O)C(=O)C(O)CC(=O)C23C(=O)NC(CC(C)C)C3C1C (stereo not given)	inactive
COCCN(CCOC)c1nc(C)nc2c1nc(-c1ccccc1)n2CCN1CCCC1	inactive
Cc1ccc(-c2nnc(N3CCC(C(N)=O)CC3)s2)cc1	inactive

Structure (SMILES)	Potency
CCCn1c(C)nc2c(N3CCN(C)CC3)nc(C)nc21	inactive
Cc1ccc(NS(=O)(=O)c2cc3c(cc2N2CCCCC2)NC(=O)CC3)cc1C	inactive
O=S1(=O)N=C(Sc2cc(C(F)(F)F)cc(C(F)(F)F)c2)c2ccccc21	inactive
Brc1cnc2nc(SCc3ccncc3)[nH]c2c1	inactive
Cn1c2cc(B(O)O)sc2c2cnn(Cc3ccccc3F)c(=O)c21	inactive
CC(=O)Nc1ccccc1OC1=N[S+](=O)([O-])c2ccccc21	inactive
Cc1ccc(CNc2ncnc3ccc(-c4ccc5c(c4)OCO5)cc23)o1	inactive
Cc1cnc(-c2ccccc2C2CC2)nc1NCc1ccc(-c2cccnc2)cc1	inactive
S=C(NCCCNc1ccc(Br)cn1)NCCCc1cnc[nH]1	inactive
Cc1nc(-c2ccc(S(=O)(=O)Nc3ccc(C)c(C)c3)s2)cs1	inactive
O=C1CCc2cc(S(=O)(=O)Nc3ccc(Cl)cc3)ccc2N1	inactive
Fc1cccc(CSc2nc3ncc(Br)cc3[nH]2)c1	inactive
Cc1ccc(NS(=O)(=O)c2cc3c(cc2/C=C/c2ccccc2)NC(=O)CO3)cc1C	inactive
CCOC(=O)c1ccoc1-c1ccc2ncnc(N(C)Cc3sccc3C)c2c1	inactive
Cc1ccc(OCCn2c(CCNC(=O)/C=C/c3ccccc3Cl)nc3ccccc32)cc1	inactive
C[N+]1(CC2COC(c3ccccc3)(c3ccccc3)O2)CCCCC1 (stereo not given)	inactive
C/C=C\C1=CCCC1Nc1ncnc2ccc(-c3c(C)noc3C)cc12 (stereo not given)	inactive
c1csc(CNc2ncnc3ccc(-c4ccc5c(c4)OCCO5)cc23)c1	inactive
CCCn1c(-c2ccc(F)cc2)nc2c(NCCN3CCCC3)nc(C)nc21	inactive
COC1CC(O[C@H]2CC[C@]3(C)C4CC[C@]5(C)C(C6=CC(=O)OC6)=CCC56OC46CC[C@@H]3C2)OC(C)C1O[C@@H]1O[C@H](CO[C@@H]2O[C@H](CO)[C@@H](O)[C@H](O)[C@H]2O)[C@@H](O)[C@H](O)[C@H]1O (stereo not given in full)	inactive
